Compounds with a hit are over-represented: about 19% of the library has one in this group of screens.
TDP1 cell noCPT = qHTS for Inhibitors of human tyrosyl-DNA phosphodiesterase 1 (TDP1): qHTS in cells in absence of CPT; 420,000 tested, 15% active; Potency, µM (doses to about 46.2 µM), for the others: at the highest dose activity change, negative = growth inhibition, actives largely listed as inhibitors; DT40 Tdp1-/- hTDP1 cells, no CPT, ATP luminescence, 48 h; further: potency means the concentration at half of the fitted maximal effect; on the % scale 0 is the no-effect control and ±100 the full control effect; nearly all actives have a fitted effect of over 55% in size
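Compound effects on proliferation are scored in DT40 Tdp1-/-;hTDP1 cells in the absence of CPT. ATP levels (CellTiter-Glo luminescence) are recorded after a ≥48 hr, 37 °C incubation.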
BCR signal inh = blocks chronic active B-cell receptor signaling; ABC-DLBCL IkBa-CBG/CBR reporter, luminescence ratio, 4 h; Potency, µM (top dose mostly 46.1 µM), without a hit: top-dose activity change, negative = inhibition, usual class: inhibitors; AID 493014; 340,000 tested, 0.05% active; active means well fitted inhibition curve with a large enough effect in the signal ratio, with a control signal flat, not every such curve was filed as active; inconclusive means small, poorly fitted or top-dose-only effect, or effect the other way, or a change in a side signal; the % refers to the signal ratio;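 further: potency means the concentration at half of the fitted maximal effect; plate controls were basal doxycycline-induced cells for no effect and cells given 10 µM MG132 for full effect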
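Cell line TMD8 (human ABC DLBCL), stably expressing tet-inducible CBG68-IkBa fusion and CBR; IMDM/0.5% FBS; cpd up to 46 uM; dox induction, 4 h, 37C/5% CO2; dual luminescence; green/red ratio; MG132 control.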
DT40 TDP1 CPT = DT40-hTDP1 cell growth loss with CPT | AID 686979 | Potency, µM (top dose mostly 46.2 µM), inactives show at the top dose activity change, negative = growth inhibition, most hits filed as inhibitors | 420,000 tested, 12% active | chicken DT40 Tdp1-/-;hTDP1 cells + 20 nM CPT, ATP luminescence, 48 h; further: potency means the concentration at half of the fitted maximal effect; on the % scale 0 is the no-effect control and ±100 the full control effect; nearly all actives have a fitted effect of over 55% in size
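Chicken DT40 Tdp1-/- cells complemented with human TDP1, 400 cells/well, exposed to compounds plus 20 nM camptothecin for at least 48 h at 37 C; viability read as ATP content by CellTiter-Glo luminescence.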
IL-1B inflam inh = blocks inflammasome-driven IL-1 beta release; activity change, % at 57.5 µM; 360,000 tested, 4.7% active; THP-1 LPS/ATP IL-1B secretion, AlphaLISA, 16 h; hits give low values; AID 743279; in the data active means activity change below about -50%; inconclusive means mostly about -30% to -49%; further: on the % scale 0 is the no-effect control and ±100 the full control effect
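THP-1 cells pretreated 1 hr with compounds (up to 57.5 uM final), then stimulated with LPS (250 ng/mL final) plus ATP (1.25 mM final); secreted IL-1B measured by AlphaLISA after 16 hr, decreased signal indicating inhibition.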
SW480 rereplic = DNA re-replication induction in SW480 cells | 340,000 tested, 1.8% active | SW480 DNA re-replication, Hoechst DNA content imaging, 48 h | AID 624297 | Potency, µM (titrated, usually from 46.1 µM), for inactives: at the top dose re-replication activation, most hits filed as activators; further: potency means the concentration at half of the fitted maximal effect; % of control where 0% means no effect; nearly all actives have a fitted effect of over 55% in size
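SW480 cells exposed to compounds for 48 hr at 37 C, 5% CO2, then Hoechst-stained 40 min. Nuclear DNA content imaged by fluorescence scanning (405 nm excitation, 500-530 nm emission); re-replication scored as increased high-intensity nuclei.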
MCF10A rerep = inducers of DNA re-replication in MCF 10A breast cells; MCF 10A DNA re-replication, Hoechst nuclear intensity, 48 h; Potency, µM (top dose mostly 46.1 µM), for the others: at the top dose activity, positive = re-replication, most hits filed as activators; 350,000 tested, 2.9% active; further: potency means the concentration at half of the fitted maximal effect; % of control where 0% means no effect; nearly all actives have a fitted effect of over 50% in size
* marks the source's active call; other numbers are inactive results; ? = inconclusive; nt = not tested or not shown; [ ] = another dose, or the depositor's remark. Unless noted, the call rests on the fitted dose curve; in most records, active means well fitted curve in the direction sought with a large enough effect; inconclusive means small, poorly fitted or top-dose-only effect, or another doubt; inactive means no such curve, though single readings can be large; an effect the other way counts as inactive or inconclusive.

SMILES	TDP1 cell noCPT	BCR signal inh	DT40 TDP1 CPT	IL-1B inflam inh	SW480 rereplic	MCF10A rerep
CCN1CCN(CCCNC(=O)c2cc3c(=O)[nH]c4ccccc4c3s2)CC1	?	?	?	?	4.4%	0.9%
Cc1ccc(-c2nnc(N3CCN(c4ccccn4)CC3)c3ccccc23)cc1	?	?	?	-89.4*	17.8%	?
Cc1ccc(NC(=O)CC2Nc3ccccc3NC2=O)cc1Cl (configuration not stated)	?	?	?	-1.8	16.4µM*	2.59µM*
CCCCNC(=O)C1(C)CCCCN1C(=O)c1ccc(C)c(F)c1 (configuration not stated)	-26.8%	nt	-28.1%	40.6	nt	nt
CCOC(=O)N1CCN(C(=O)c2noc(C(C)C)c2[N+](=O)[O-])CC1	0.1%	3.6%	-14.5%	2.1	-8.7%	-1.8%
CC(=O)Nc1cccc(CCc2nc3ccccc3[nH]2)c1	18.4µM*	-4.6%	?	16.2	-0.5%	3.0%
Cc1cc(C)nc(-n2nc(C)cc2NC(=O)CNC(C)c2ccccc2)n1 (configuration not stated)	20.6µM*	?	?	9.6	3.8%	-1.7%
CCC(C)NC(=O)Cn1c(=O)n(-c2ccc(OC)c(OC)c2)c(=O)c2ccccc21 (configuration not stated)	16.6%	nt	3.5%	nt	nt	nt
O=C(COc1ccccc1F)Nc1c2c(nn1-c1ccccc1)CS(=O)(=O)C2	13.1%	3.5%	3.2%	0.0	-1.8%	-1.4%
CC(=O)Nc1ccc(-c2ccnc3c2CC(C(=O)NCCc2ccccc2)O3)cc1 (configuration not stated)	?	nt	?	53.5	nt	nt
COc1cccc(Nc2nc(C(N)C3CCCCC3)cs2)n1 (configuration not stated)	23.1µM*	nt	?	0.0	nt	nt
CCOC(=O)c1ccc(S(=O)(=O)NC2CCC(C)CC2)cc1 (configuration not stated)	20.6µM*	?	16.4µM*	18.6	-18.5%	2.2%
Cc1cccc(NC(=O)COc2cccc3c2CCN(C)C3=O)c1C	?	-4.6%	?	6.9	-2.7%	0.2%
COc1ccc(NC(=O)NC2(C(=O)N3CCN(C)CC3)CCCCC2)cc1	-3.7%	4.1%	2.1%	19.9	-6.4%	9.1%
Cn1cnc2nc[nH]c2c1=O	4.7%	nt	2.5%	-12.9	-5.0%	-2.2%
Cc1cncc(NCc2cccc(Cl)c2)n1	-25.3%	nt	-18.7%	0.0	nt	nt
CCCNC(=O)C1(C)CCN(Cc2ccc(Oc3ccccc3)cc2)C1 (configuration not stated)	?	nt	?	-3.7	nt	nt
O=C(Nc1ccc(Nc2ccccc2)cc1)Nc1ccccc1Cl	7.31µM*	?	18.4µM*	?	24.1%	?
C[n+]1c(-c2ccccc2)cc2c(=Cc3ccc([N+](=O)[O-])cc3)c3ccccc3n21	4.11µM*	nt	1.84µM*	-98.5*	29.5%	9.4%
COc1ccc(NC(=O)CCn2nc(-c3ccccc3OC)c3c(C)cc(C)nc32)cc1	20.6µM*	nt	?	nt	nt	nt
OCCN(CCO)CC(O)COc1ccc(C23CC4CC(CC(C4)C2)C3)cc1 (configuration not stated)	7.31µM*	-7.8%	7.31µM*	?	?	?
O=C(CNC(=O)c1ccc(Br)o1)NCc1ccc(Cl)cc1	-8.9%	3.3%	?	3.7	?	25.9µM*
Cc1cc(C)cc(OC(=O)c2cc(-c3ccc4c(c3)OCCO4)on2)c1	-9.0%	nt	-4.5%	nt	nt	nt
N#Cc1ccccc1NC(=O)CC1c2ccccc2Oc2ccccc21	1.84µM*	?	2.06µM*	16.4	-4.0%	?
Cn1c(-c2ccccc2)cc2ccccc21	-22.7%	0.9%	-22.6%	2.2	-1.8%	-17.2%
SMILES	TDP1 cell noCPT	BCR signal inh	DT40 TDP1 CPT	IL-1B inflam inh	SW480 rereplic	MCF10A rerep
Nc1nc2c(ncn2C2OC(COC(=O)c3ccccc3)C(OC(=O)c3ccccc3)C2OC(=O)c2ccccc2)c(=O)[nH]1 (configuration not stated)	20.6µM*	nt	?	nt	nt	nt
COc1ccc(CN2CCC(C)(Oc3ccc4c(c3)OCO4)C2)c2ccccc12 (configuration not stated)	?	nt	?	-7.3	nt	nt
CC(C)Cc1nc2oc3c(NCCCN4CCOCC4)ncnc3c2c2c1CCC2	?	2.5%	15.8µM*	-59.2*	?	28.1%
O=C(Cc1cccs1)NCCS(=O)(=O)N1CCN(c2ccccc2)CC1	?	nt	-27.2%	0.1	nt	nt
CC(C)(C)OC(=O)N1CCC(c2c(C(=O)NCc3ccc4c(c3)OCO4)cnn2-c2ccc(F)cc2F)CC1	-80.7%	nt	?	nt	nt	nt
COCCNc1ccnc(-c2c(C)noc2C)n1	5.3%	nt	9.4%	nt	nt	nt
CC(=O)Nc1cccc(NC(=O)CSc2cn(CC(=O)N3CCCCCC3)c3ccccc23)c1	?	nt	18.4µM*	nt	nt	nt
COc1ccc(-c2noc(CCC(=O)Nc3ccc(C)c(C)c3)n2)cc1	-25.2%	15.5%	-26.6%	20.9	-6.9%	-12.6%
COCCN(C(=O)c1ccc(N2C(=O)c3ccccc3C2=O)cc1)c1c(N)n(CC(C)C)c(=O)[nH]c1=O	-3.4%	-7.3%	-3.2%	3.6	-2.2%	0.5%
CCOC(=O)c1c(C)oc2nc(C)nc(NCCc3ccc(OC)c(OC)c3)c12	18.4µM*	nt	20.6µM*	nt	nt	nt
O=[N+]([O-])c1ccccc1S(=O)(=O)N1CCN(S(=O)(=O)c2ccc3c(c2)OCCO3)CC1	nt	0.1%	nt	nt	-2.3%	-3.7%
CC[n+]1c(/C=C(/C)SC)sc2ccccc21	5.17µM*	3.9%	4.61µM*	23.8	0.7%	?
COc1ccc(OC)c(S(=O)(=O)NCC(c2cccs2)S(=O)(=O)c2ccc(F)cc2)c1 (configuration not stated)	?	-4.0%	?	nt	nt	nt
CCOC(=O)c1cnc(Nc2nc3ccccc3o2)nc1CSc1nnc(C)s1	2.59µM*	nt	3.26µM*	31.4	0.651µM*	?
Cc1ccn2c(-c3n[nH]c(=S)n3Cc3ccccc3)c(C)nc2c1	?	0.9%	-3.0%	12.0	3.1%	?
COCCNC(=O)C1(C)CCCN(C(=O)c2c(-c3ccccc3)noc2C)C1 (configuration not stated)	-12.1%	nt	-3.4%	6.0	nt	nt
CCN(c1ccccc1)c1cc(C)nc2nc(C)nn12	-18.0%	-0.6%	-20.4%	14.4	-5.1%	0.6%

Screening data: PubChem, National Center for Advancing Translational Sciences (NCATS)
